The source of these data is PubChem BioAssay (NCI).

This is part of a sample that, as a whole, favours compounds with a hit. Of some 83,000 tested, about 20% had one in any assay.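 Percent growth is the endpoint: 0 to 100 indicates growth inhibition (40 means 60% inhibition), 0 means no net growth, and negative values indicate cell death.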 Unmarked numbers belong to inactive results. Active and inactive are the calls of the source.

For the assay, the system named is HCC-2998 colon. As to the kind of experiment: NCI-60 one-dose screen, 48 h (100 = growth as untreated, 0 = no growth, -100 = all killed). Particulars: 10 µM unless noted. The method, then: Growth inhibition of the HCC-2998 human tumor cell line is measured as a screen for anti-cancer activity. Cells are grown in 96 well plates and exposed to the test compound for 48 hours. Compounds are tested at a single concentration, which is 10^-5 M for most compounds. The reported endpoint is percent growth (GI% or GIPRCNT), where numbers from 0 - 100% represent growth inhibition, and numbers from -100% - 0 represent cell death. For example, a value of 40 represents 60% growth inhibition. A value of 0 means no net growth occurred over the course of the experiment. A value of -40 indicates 40% of cells at the beginning of the experiment died by the end of the experiment. A value of -100 means all cells are dead at the end of the experiment.
NCI-60 Human Tumor Cell Lines Screen was performed using the standard one-dose NCI protocol, which is described in more detail at https://dtp.cancer.gov/discovery_development/nci-60/default.htm.
Compounds with GIPRCNT values below 10 were considered active. Activity score was based on GIPRCNT using the following formula: […]
Score is 0 for GIPRCNT values of 100 or above, 50 for GIPRCNT values of 0, and 100 for GIPRCNT values of -100.
Take `N/C(=N\OC(=O)CSc1nc2ccccc2s1)c1ccc(Cl)cc1`: the growth was 105%.
Regarding `CS(=O)c1nccc(-c2c(-c3ccc(F)c(OCc4ccccc4)c3)nc3sccn23)n1` (stereo not given), the growth is 50.4%.
Take `Nc1nc(N)c2c(n1)NC(c1ccccc1)CC(c1ccc(Nc3nc(NCCO)nc(Nc4ccc(Cl)cc4)n3)cc1)=N2` (stereo not given): the growth was 68.9%.
Take `Cc1ccc(NC(=O)c2ccc(CN3CCN(C)CC3)c(C(F)(F)F)c2)cc1Oc1ccc(-c2[nH]nc3ncnc(N)c23)cc1`: the growth was 111%.
With `COc1cc2c3c(n(CCCNC4CCC4)c(=O)c2cc1OC)-c1cc2c(cc1C3=O)OCO2`, the growth is -89.3% (active).
For the compound `CN1C(=O)N(C)C2C1NN=c1s/c(=C\c3ccccn3)c(=O)n12` (stereo not given), the growth is 104%.
`COc1ccc(N)cc1C(=O)Nc1cccc(-c2cc(=O)c3c(OC)c(OC)c(OC)cc3o2)c1`: the growth is 55.3%.
Take `COc1cc(C2=NN(C(C)=O)C(c3ccc(N4CCOCC4)cc3)C2)cc(OC)c1OC` (stereo not given): the growth was 107%.
With `Cn1cc(-c2nn3cc(-c4cccnc4)nc3s2)c2ccccc21`, the growth is 60.2%.
For `O=C(COc1ccc(/C=C2\SC(=O)NC2=O)cc1)Nc1ccc(C(=O)/C=C/c2cc3ccccc3nc2Cl)cc1`, the growth is 64.6%.
As to `CC1(C)CC[C@]2(C(=O)O)CC[C@]3(C)C(=CCC4[C@@]5(C)C[C@@H](O)[C@@H]6OC(c7cccc([N+](=O)[O-])c7)OC[C@@]6(C)C5CC[C@]43C)C2C1` (stereo not given in full), the growth is 42%.
For `CCc1ccc(NC(=O)N[C@@H](Cc2cccc(C)c2)C(=O)N[C@@H]2C(=O)N3CCC[C@H]3C(=O)N3CCCC[C@H]3C(=O)N[C@@H](CO)C(=O)N3C[C@H](C)C[C@H]3C(=O)O[C@H]2C)c(F)c1`, the growth is 23.9%.
On to `O=C1Nc2ccc(Br)cc2/C1=N\c1nnc(-c2ccc(Cl)cc2)o1`, for which the growth is 96.2%.
For the compound `COc1ccc(N2C(=O)c3cc(OC)c(OC)cc3NC2SCc2ccccc2)cc1` (stereo not given), the growth was 121%.
As for `CC1(C)CC[C@]2(C(=O)N3CCCN(CC#N)CC3)CC[C@]3(C)C(=CC[C@@H]4[C@@]5(C)CC[C@H](O)C(C)(C)[C@@H]5CC[C@]43C)[C@H]2C1`, the growth was 71.2%.
For `O=c1oc2ccc(-c3ccc(F)cc3F)cc2c(=O)n1-c1ccc(F)c(F)c1`, the growth is 14.5%.
With `CN(C)c1ccc(/C=N/Nc2nc(N/N=C/c3ccc(N(C)C)cc3)nc(N3CCOCC3)n2)cc1`, the growth is 103%.
Take `CCN(CC)CCN1C(=O)c2c(c3c4cc(Br)ccc4[nH]c3c3ccc4ccccc4c23)C1=O`: the growth was -89.5% (active).
`CS(=O)(=O)c1nccc(-c2c(-c3ccc(F)c(OCc4ccccc4)c3)nc3sccn23)n1`: the growth was 32.2%.
For the compound `CSc1nccc(-c2c(-c3ccc(F)c(OCc4ccc(F)cc4)c3)nc3sccn23)n1`, the growth is 93.4%.
With `O=C1/C(=C/c2ccc([N+](=O)[O-])cc2)SC(=Nc2ccccc2)N1Nc1ccccc1`, the growth was 85.3%.
Next, `Cc1[nH]nc2ccc(-c3nc4cnc(N5CCN(C)CC5)cn4c3Nc3ccc(F)cc3Br)cc12`: 69.8%; `COc1cc(/C=N/n2cnc3oc(-c4ccccc4)cc3c2=N)cc(CN2CCN(C)CC2)c1O`: 108%.
`C#CCOc1ccc(C(Nc2ccc(OC)cc2)c2nnnn2C2CCCCC2)cc1` (stereo not given): the growth is 101%.
Regarding `C=CCn1c(SCC(=O)Nc2cccc(C(=O)/C=C/c3cccc([N+](=O)[O-])c3)c2)nc2ccccc2c1=O`, the growth is 101%.
On to `COc1cc2cc(Oc3ccc(NC(=O)Nc4cccc(C(F)(F)F)c4)cc3)c(C)nc2cc1OCCN(C)C`, for which the growth was 105%.
Consider `O=C(NNc1nc2cc(F)ccc2n2cncc12)c1cnccn1`, for which the growth was 19.9%.
Next, `CCNC(=NCCCN(C)C)N/C(N)=N/c1nc2ccccc2s1`: 98.1%; `C#C[C@]1(O)CC[C@H]2[C@@H]3CC=C4c5sc(Nc6cc(Cl)ccn6)nc5CC[C@]4(C)[C@H]3CC[C@@]21C`: 39.8%; `CCOC(=O)Nc1ccc(-c2nc(-c3cccc(O)c3)c(-c3ccnc(Br)c3)[nH]2)cc1`: 56.2%.
Turning to `C=C(C)[C@@H]1CC[C@]2(COS(C)(=O)=O)CC[C@]3(C)[C@H](CC[C@@H]4[C@@]5(C)CCCNC(C)(C)[C@@H]5CC[C@]43C)[C@@H]12`, the growth was 16.4%.
Turning to `COC[C@@]1(C)CC[C@]2(C)CC[C@]3(C)C(=CC[C@@H]4[C@@]5(C)CCCNC(C)(C)[C@@H]5CC[C@]43C)C2C1` (stereo not given in full), the growth is 58.8%.
Next, `CCOC(=O)c1c(NCC(=O)Nc2ccc(Br)cc2)sc2c1CCCC2`: 67.9%; `NC(=O)c1c(NC(=O)c2cccc(C(F)(F)F)c2F)sc2c1CCC(=O)C2`: 44.1%; `CN(C)C(=O)C1=NC(CO)C(=O)N(c2ccc(Cl)cc2)N1` (stereo not given): 109%.
Next, `Cc1ccc(-c2nnc3sc(C4=Cc5ccccc5OC=C4)nn23)cc1`: 101%; `CC(C)=CCC[C@](C)(O)[C@H]1CC[C@]2(C)[C@@H]1CC[C@@H]1[C@@]3(C)CCC(NC(=O)c4ccccc4C(=O)O)C(C)(C)[C@@H]3CC[C@]12C` (stereo not given in full): 96.5%; `CCN1CCN(Cc2ccc(C(=O)Nc3nc4ccc(Oc5ccnc(C(=O)NC)c5)cc4s3)cc2C(F)(F)F)CC1`: 62.8%.
For the compound `O=C1[C@H]2Cc3c([nH]c4ccccc34)[C@@H](c3c(Cl)cccc3Cl)N2C(=O)CN1C1CCN(Cc2ccccc2)CC1`, the growth is 102%.
On to `CCCCCCNC(=O)Oc1ccc(/C(=C(/C)c2ccc(Cl)cc2)c2ccc(OCCN3CCCC3)cc2)cc1`, for which the growth was 37.1%.
